From the supplement of paper PMC12494721
Structures can show the parent of a compound that is named as a salt.

Assays:
Conditions in all cases: incubation time: 27 h, anaerobic, 37 °C;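 for the amine columns active = adjusted P below 0.05 in both replicates with a change the same way and a mean fold change under 0.8 or over 1.25; inactive = the rest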
[1] = tested on: Clostridium sporogenes DSM 1664; assay: growth (OD595) fold change vs plate DMSO controls (fold change (ratio)); higher = more growth
In short: (§1)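 The 96-well mGAM cultures had been kept anaerobic for 27 h at 37 °C before being shaken and read at 595 nm. Blank subtraction, compound background correction with 20 µM compound solutions in water, and a calibration factor of 5 turned the readings into OD. Growth is given as the fold change versus the median of plate DMSO controls. Fold changes above 1.5 were set to NA, and the values are means of 2 biological replicates.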

[2] = tested on: Escherichia coli IAI1; assay: as above
In short: as §1

[3] = tested on: Klebsiella aerogenes DSM 30053; assay: as above
In short: as §1

[4] = tested on: Ruminococcus gnavus DSM 108212; assay: as above
In short: as §1

[5] = tested on: Klebsiella aerogenes DSM 30053; assay: fold change of Histamine concentration vs plate DMSO controls (fold change (ratio)); higher = more amine produced, active = hit call of the paper (significant change in both replicates, either direction)
In short: (§2)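 In 80 µL wells, cultures of four gut bacterial strains in mGAM started at OD 0.1 before a 1:1 dilution and grew anaerobically at 37 °C for 27 h. Compounds were added to 20 µM final, except sweeteners at 50 µM final. After extraction of whole cultures with cold acetonitrile/methanol plus 0.1% formic acid and centrifugation, amines were measured by LC–triple-quadrupole MS in dynamic MRM mode against external calibration curves, with within-batch drift correction. Values give fold change over DMSO controls on the same plate, averaged across 2 biological replicates.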

[6] = tested on: Clostridium sporogenes DSM 1664; assay: fold change of Tryptamine concentration vs plate DMSO controls (fold change (ratio)); higher = more amine produced, active = hit call of the paper (significant change in both replicates, either direction)
In short: as §2

[7] = tested on: Ruminococcus gnavus DSM 108212; assay: as above
In short: as §2

[8] = tested on: Escherichia coli IAI1; assay: fold change of Putrescine concentration vs plate DMSO controls (fold change (ratio)); higher = more amine produced, active = hit call of the paper (significant change in both replicates, either direction)
In short: as §2

[9] = tested on: Klebsiella aerogenes DSM 30053; assay: as above
In short: as §2

[10] = tested on: Escherichia coli IAI1; assay: fold change of Cadaverine concentration vs plate DMSO controls (fold change (ratio)); higher = more amine produced, active = hit call of the paper (significant change in both replicates, either direction)
In short: as §2

[11] = tested on: Klebsiella aerogenes DSM 30053; assay: as above
In short: as §2

[12] = tested on: Ruminococcus gnavus DSM 108212; assay: fold change of 2-Phenylethylamine concentration vs plate DMSO controls (fold change (ratio)); higher = more amine produced, active = hit call of the paper (significant change in both replicates, either direction)
In short: as §2

Compound	growth [1]	growth [2]	growth [3]	growth [4]	fold change of Histamine concentration [5]	fold change of Tryptamine concentration [6]	fold change of Tryptamine concentration [7]	fold change of Putrescine concentration [8]	fold change of Putrescine concentration [9]	fold change of Cadaverine concentration [10]	fold change of Cadaverine concentration [11]	fold change of 2-Phenylethylamine concentration [12]
CCN(CC)CCOC(=O)C1(c2ccc([N+](=O)[O-])cc2)CCCC1 [Nitrocaramiphen hydrochloride] (20 µM)	0.793	1.07	0.995	1.02	1.03 (inactive)	0.949 (inactive)	1.04 (inactive)	1.03 (inactive)	0.982 (inactive)	1.03 (inactive)	0.98 (inactive)	0.995 (inactive)
CC(=O)Oc1ccc(C(=C2CCCCC2)c2ccc(OC(C)=O)cc2)cc1 [Cyclofenil] (20 µM)	0.924	1.04	1.03	0.991	0.983 (inactive)	0.873 (inactive)	0.953 (inactive)	1.05 (inactive)	0.997 (inactive)	0.997 (inactive)	1 (inactive)	0.942 (inactive)
OCCOCCN1CCN(C2=Nc3ccccc3Sc3ccccc32)CC1 [Quetiapine hemifumarate] (20 µM)	0.966	1.13	1.07	0.982	0.894 (inactive)	1 (inactive)	1.01 (inactive)	1.09 (inactive)	0.978 (inactive)	0.892 (inactive)	1.03 (inactive)	0.991 (inactive)
Cc1ccccc1C(OCCN(C)C)c1ccccc1 (stereo not drawn) [Orphenadrine hydrochloride] (20 µM)	0.998	1.02	0.938	1.09	0.902 (inactive)	1.34 (inactive)	1.07 (inactive)	1.07 (inactive)	0.895 (inactive)	1.04 (inactive)	1.03 (inactive)	1.16 (inactive)
Nc1nc(=O)n([C@@H]2CS[C@H](CO)O2)cc1F [(-) Emtricitabine] (20 µM)	1.11	0.995	0.981	1.12	1.01 (inactive)	1.03 (inactive)	1.03 (inactive)	1.01 (inactive)	0.985 (inactive)	0.996 (inactive)	0.991 (inactive)	1.06 (inactive)
Cc1ccc(C(=O)c2cc(O)c(O)c([N+](=O)[O-])c2)cc1 [Tolcapone] (20 µM)	1.11	0.961	0.997	1.19	1.01 (inactive)	0.908 (inactive)	0.983 (inactive)	1.33 (inactive)	0.998 (inactive)	0.981 (inactive)	1 (inactive)	0.971 (inactive)
Nc1cc(-c2ccncc2)c[nH]c1=O [Amrinone] (20 µM)	1.17	0.984	1.02	1.19	0.956 (inactive)	1.05 (inactive)	1 (inactive)	1.02 (inactive)	0.998 (inactive)	0.982 (inactive)	1.02 (inactive)	0.97 (inactive)
Nc1ccn([C@@H]2O[C@H](CO)[C@@H](O)C2(F)F)c(=O)n1 [Gemcitabine] (20 µM)	0.371	0.338	0.294	0	1.07 (inactive)	0.969 (inactive)	0.641 (active)	0.969 (inactive)	1.01 (inactive)	1.02 (inactive)	0.999 (inactive)	0.753 (inactive)
CS(=O)(=O)OCCCCOS(C)(=O)=O [Busulfan] (20 µM)	0.951	1.07	0.991	1.09	0.992 (inactive)	1.04 (inactive)	1.11 (inactive)	1.08 (inactive)	0.962 (inactive)	1.04 (inactive)	1.04 (inactive)	1.09 (inactive)
CC(C)CC(=O)N[C@H](C(=O)N[C@H](C(=O)N[C@@H](CC(C)C)[C@@H](O)CC(=O)N[C@@H](C)C(=O)N[C@@H](CC(C)C)[C@@H](O)CC(=O)O)C(C)C)C(C)C [Pepstatin A] (20 µM)	1.1	1	1	1.06	1.02 (inactive)	1.06 (inactive)	1.05 (inactive)	0.953 (inactive)	1.01 (inactive)	0.961 (inactive)	0.999 (inactive)	1.06 (inactive)
CC1(C)O[C@@H]2C[C@H]3[C@@H]4CCC5=CC(=O)C=C[C@]5(C)[C@H]4[C@@H](O)C[C@]3(C)[C@]2(C(=O)CO)O1 [Desonide] (20 µM)	0.99	1.02	1.01	1.21	1.05 (inactive)	1.18 (inactive)	1.14 (inactive)	0.903 (inactive)	0.991 (inactive)	0.893 (inactive)	0.997 (inactive)	1.23 (inactive)
Nc1nc2c(ncn2COC(CO)CO)c(=O)[nH]1 [Ganciclovir] (20 µM)	0.925	0.989	0.946	1.07	1.04 (inactive)	1.06 (inactive)	0.974 (inactive)	1.02 (inactive)	1.02 (inactive)	1.03 (inactive)	0.999 (inactive)	0.954 (inactive)
Cc1nc2n(c(=O)c1CCN1CCC(c3noc4cc(F)ccc34)CC1)CCCC2 [Risperidone] (20 µM)	1	1	1	1.02	1.04 (inactive)	0.962 (inactive)	0.931 (inactive)	1.33 (inactive)	1.05 (inactive)	0.952 (inactive)	1.01 (inactive)	0.878 (inactive)
CC1=Nc2ccc(Cl)cc2S(=O)(=O)N1 [Diazoxide] (20 µM)	1.06	1.01	0.986	1.21	1.1 (inactive)	1.09 (inactive)	1.16 (inactive)	0.991 (inactive)	1.06 (inactive)	0.943 (inactive)	1.1 (inactive)	1.35 (active)
CC(C)(C)c1ccc(C(O)CCCN2CCC(C(O)(c3ccccc3)c3ccccc3)CC2)cc1 (stereo not drawn) [Terfenadine] (20 µM)	1.21	1	1.09	1.21	0.886 (inactive)	1.06 (inactive)	0.754 (active)	1 (inactive)	0.97 (inactive)	1.05 (inactive)	1.01 (inactive)	0.815 (inactive)
CC(=O)OC(C)OC(=O)C(C)c1ccc(-c2ccccc2)c(F)c1 (stereo not drawn) [Flurbiprofen axetil] (20 µM)	1.11	1.03	0.976	0.996	1.01 (inactive)	1.04 (inactive)	1.07 (inactive)	1.04 (inactive)	1 (inactive)	1.07 (inactive)	0.987 (inactive)	1.04 (inactive)
NC(N)=Nc1nc(CSCCN/C=N/S(=O)(=O)c2ccc(Br)cc2)cs1 [Ebrotidine] (20 µM)	1.02	1.02	0.989	1.02	1.03 (inactive)	0.91 (inactive)	0.836 (inactive)	0.974 (inactive)	0.991 (inactive)	1.06 (inactive)	1.01 (inactive)	0.887 (inactive)
O=C1CCC(N2C(=O)c3ccccc3C2=O)C(=O)N1 (stereo not drawn) [Thalidomide] (20 µM)	1.13	0.98	1.04	1.15	1 (inactive)	1 (inactive)	0.971 (inactive)	0.97 (inactive)	1.02 (inactive)	1.02 (inactive)	1 (inactive)	0.981 (inactive)
CC(C)NC(=N)NC(=N)Nc1ccc(Cl)cc1 [Proguanil hydrochloride] (20 µM)	0.986	0.955	0.964	0.969	1.06 (inactive)	1.04 (inactive)	1.03 (inactive)	1.09 (inactive)	0.997 (inactive)	0.868 (inactive)	0.979 (inactive)	1.02 (inactive)
CCC(=O)O[C@]1(C(=O)CCl)[C@@H](C)C[C@H]2[C@@H]3CCC4=CC(=O)C=C[C@]4(C)[C@@]3(F)[C@@H](O)C[C@@]21C [Clobetasol propionate] (20 µM)	1.36	1.06	1.06	0.908	0.98 (inactive)	1.02 (inactive)	0.96 (inactive)	0.988 (inactive)	1.02 (inactive)	1.01 (inactive)	0.999 (inactive)	0.936 (inactive)
Nc1ccn([C@H]2CC[C@@H](CO)O2)c(=O)n1 [Zalcitabine] (20 µM)	1.05	1.04	0.995	0.997	1.03 (inactive)	1.02 (inactive)	1.04 (inactive)	1.09 (inactive)	0.978 (inactive)	0.975 (inactive)	0.997 (inactive)	1.02 (inactive)
O=S(=O)(O)NC1CCCCC1 [Cyclamic acid] (50 µM)	1.16	0.998	0.991	0.998	1.01 (inactive)	1.03 (inactive)	1.01 (inactive)	1.03 (inactive)	1.01 (inactive)	0.989 (inactive)	0.991 (inactive)	1.02 (inactive)
CO[C@@]1(NC(=O)C2SC(=C(C(N)=O)C(=O)O)S2)C(=O)N2C(C(=O)O)=C(CSc3nnnn3C)CS[C@@H]21 (stereo partly drawn) [Cefotetan] (20 µM)	0	0.0332	0.987	1.17	0.528 (active)	0.0152 (active)	1.08 (inactive)	0.606 (inactive)	0.978 (inactive)	2.18 (active)	1.1 (inactive)	1.1 (inactive)
O=C(COc1ccc(Cl)cc1)N1CCN(Cc2ccc3c(c2)OCO3)CC1 [Fipexide hydrochloride] (20 µM)	1.05	0.947	0.961	0.87	1 (inactive)	0.943 (inactive)	0.945 (inactive)	1 (inactive)	1.01 (inactive)	0.953 (inactive)	1.01 (inactive)	0.916 (inactive)
